Measured values reported in PubChem BioAssay (EPA / NIEHS).
“And” between values parts separate entries of the source, which are not always exact repeats. Equal entries are not always repeated. More than one record can exist for a structure, and the calls need not agree. The source made the active and inactive calls. The calls were made as follows: active = hit-call score of the fitted dose curve at least 0.9, where 1 is the maximum; inactive = score below 0.9.

Tests used:
[1] = BSK_hDFCGF_SRB: Viability Assessment in the BioMAP Diversity Plus: hDFCGF Assay (AID 2283061); details: primary human foreskin fibroblasts;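 also: cells exposed to compound for 24 h before the read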
How it was run: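 SRB-based viability read on primary human skin fibroblasts at 24 h: TCA fixation, 0.1% dye, 560 nm. Gain or loss of signal is fitted against the DMSO negative control.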

[2] = read-out: TIMP metallopeptidase inhibitor 1 (TIMP1), TIMP1 (gene 7076); assay: BSK_hDFCGF_TIMP1: BioMAP Diversity Plus: hDFCGF Assay for TIMP metallopeptidase inhibitor 1 (TIMP1) Biomarker Activity (AID 2283062); details: primary human foreskin fibroblasts; actives raise or lower the signal
How it was run: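 Bidirectional curve fitting against DMSO baseline yielded this endpoint, based on ELISA detection of TIMP-1 in primary human foreskin fibroblasts exposed to compound for 24 h.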

[3] = read-out: Matrix Metallopeptidase 1 (MMP1), MMP1 (gene 4312); assay: BSK_hDFCGF_MMP1: BioMAP Diversity Plus: hDFCGF Assay for Matrix Metallopeptidase 1 (MMP1) Biomarker Activity (AID 2283064); details: primary human foreskin fibroblasts; actives raise or lower the signal
How it was run: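 Primary human foreskin fibroblasts in the hDFCGF system were dosed with test chemical, and MMP1 was measured by ELISA 24 h later. Values come from bidirectional curve fitting against the DMSO baseline.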

[4] = read-out: Vascular cell adhesion molecule 1 (VCAM1), VCAM1 (gene 7412); assay: BSK_hDFCGF_VCAM1: BioMAP Diversity Plus: hDFCGF Assay for Vascular cell adhesion molecule 1 (VCAM1) Biomarker Activity (AID 2283065); details: primary human foreskin fibroblasts; actives raise or lower the signal;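 as to AC50: VCAM-1 protein level quantified by ELISA after 24 h chemical exposure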
How it was run: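 Measured after 24 h chemical treatment of primary human skin fibroblasts, VCAM-1 was detected by ELISA and concentration-response analysed in both directions versus DMSO vehicle.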

[5] = read-out: Plasminogen activator inhibitor-1 (PAI1), SERPINE1 (gene 5054); assay: BSK_hDFCGF_PAI1: BioMAP Diversity Plus: hDFCGF Assay for Plasminogen activator inhibitor-1 (PAI1) Biomarker Activity (AID 2283066); details: primary human foreskin fibroblasts; actives raise or lower the signal
How it was run: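 Primary dermal fibroblasts (human foreskin), hDFCGF system; compound 24 h; PAI-1 by ELISA; bidirectional fit vs DMSO control.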

[6] = read-out: Intercellular Adhesion Molecule 1 (ICAM1), ICAM1 (gene 3383); assay: BSK_KF3CT_ICAM1: BioMAP Diversity Plus: KF3CT Assay for Intercellular Adhesion Molecule 1 (ICAM1) Biomarker Activity (AID 2283067); details: primary human keratinocytes with fibroblasts; actives raise or lower the signal
How it was run: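 Bidirectional curve fitting against a DMSO baseline was applied to ICAM-1 ELISA signal from primary human skin co-cultures harvested 24 h after treatment, with SRB staining of parallel wells for overt cytotoxicity.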

[7] = read-out: Interferon-gamma inducible Protein 10 (IP10), CXCL10 (gene 3627); assay: BSK_KF3CT_IP10: BioMAP Diversity Plus: KF3CT Assay for Interferon-gamma inducible Protein 10 (IP10) Biomarker Activity (AID 2283068); details: primary human keratinocytes with fibroblasts; actives raise or lower the signal
How it was run: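 Signal is secreted/surface IP-10 by ELISA in a human primary skin co-culture of keratinocytes and foreskin fibroblasts, taken 24 h post-dosing; DMSO served as negative control.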

[8] = BSK_KF3CT_SRB: Viability Assessment in the BioMAP Diversity Plus: KF3CT Assay (AID 2283069); details: primary human keratinocytes with fibroblasts;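 also: total protein by sulforhodamine B staining as a cytotoxicity measure; read 24 h after compound addition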
How it was run: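 Human primary keratinocyte plus foreskin fibroblast co-culture exposed to chemicals for 24 h. Total protein measured by 0.1% sulforhodamine B staining after 10% TCA fixation, read at 560 nm; bidirectional fitting versus DMSO baseline.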

[9] = read-out: Interleukin-1 alpha (IL1a), IL1A (gene 3552); assay: BSK_KF3CT_IL1a: BioMAP Diversity Plus: KF3CT Assay for Interleukin-1 alpha (IL1a) Biomarker Activity (AID 2283070); details: primary human keratinocytes with fibroblasts; actives raise or lower the signal
How it was run: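 Human keratinocyte plus foreskin fibroblast primary co-culture, sampled 24 h after chemical dosing. IL-1a measured by ELISA; responses fitted bidirectionally against DMSO baseline (negative control), so gain or loss of signal both count.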

Measured: AC50

CC(C)(CO)CO
inactive: [1] | [2] | [3] | [4] | [5] | [6] | [7] | [8] | [9]
active: [1] 4.62 µM

CC(C)CCCC(C)(C)O
inactive: all assays above

COC(=O)c1ccc(C(=O)OC)cc1
inactive: all assays above

Nc1ccc(N)c([N+](=O)[O-])c1
inactive: all assays above

CC=CC(=O)C1=C(C)C=CCC1(C)C
active: [5] 16 nM
inactive: all other assays above

CCn1cc(C(=O)O)c(=O)c2ccc(C)nc21
inactive: all assays above

C=CC(=O)OCC(CO)(COC(=O)C=C)COC(=O)C=C
active: [1] 0.0163 µM | [2] 16 nM | [3] 146 nM | [4] 26.3 nM | [5] 26.6 nM | [6] 682 nM | [7] 1080 nM | [8] 592 nM | [9] 517 nM

CCCO[Si](OCCC)(OCCC)OCCC
inactive: all assays above

CCCCCCCCCCCCS
active: [1] 11.7 µM | [2] 8950 nM | [3] 10200 nM | [4] 7260 nM | [5] 10800 nM | [8] 32900 nM | [9] 20000 nM
inactive: [6] | [7]

C=C(C)C(=O)OCCC(F)(F)C(F)(F)C(F)(F)C(F)(F)C(F)(F)C(F)(F)C(F)(F)C(F)(F)F
inactive: all assays above

O=C(O)C(F)(F)C(F)(F)C(F)(F)C(F)(F)C(F)(F)C(F)(F)C(F)(F)C(F)F
active: [1] 20.1 µM and 15.8 µM
inactive: all other assays above

CCCCCCCC1CCCC1=O (stereo not drawn)
active: [6] 30600 nM | [8] 35100 nM
inactive: all other assays above

OCCN1CCOCC1
inactive: all assays above

CC(=O)CCC=C(C)CCC=C(C)C
inactive: all assays above

CC(C)(C)c1cccc(O)c1
inactive: all assays above

C#C[C@]1(O)CC[C@H]2[C@@H]3CCc4cc(O)ccc4[C@H]3CC[C@@]21C
inactive: all assays above

CC(C)Cc1ccc(C(C)C(=O)O)cc1 (stereo not drawn)
inactive: all assays above

CC(=O)c1ccc(C)cc1
inactive: all assays above

CC1=CC(C)C(C=O)C(C)C1 (stereo not drawn) (tested in a mixture with another compound)
inactive: all assays above

O=S(=O)(O)C(F)(F)C(F)(F)OC(F)(F)C(F)(F)F
inactive: all assays above

c1ccc2c(c1)-c1ccc3ccc4cccc5cc-2c1c3c45
inactive: all assays above

C[C@]12CC[C@@H]3c4ccc(O)cc4CC[C@H]3[C@@H]1CC[C@@H]2O
active: [4] 20000 nM
inactive: all other assays above

O=S1(=O)CC(Cl)(Cl)C(Cl)(Cl)C1
active: [1] 0.845 µM | [2] 839 nM | [3] 865 nM | [4] 613 nM | [5] 865 nM | [6] 1400 nM | [7] 2650 nM | [8] 1360 nM | [9] 1520 nM
